# Measurements as given in PMC13423814.
# Legend:
# [1] = target: Heterogeneous nuclear ribonucleoprotein A/B (UniProt Q99729)
# [2] = target: Heterogeneous nuclear ribonucleoprotein A0 (UniProt Q13151)
# [3] = target: Heterogeneous nuclear ribonucleoprotein U (UniProt Q00839)
# [4] = target: Non-POU domain-containing octamer-binding protein (UniProt Q15233)
# [5] = target: Polypyrimidine tract-binding protein 1 (UniProt P26599)
# [6] = target: Histone H4 (UniProt P62805)
# [7] = target: Heterogeneous nuclear ribonucleoproteins C1/C2 (UniProt P07910)
substance,measurement,setting,value
"Heterogeneous nuclear ribonucleoproteins C1/C2, P07910",listed as a hit,[1],yes
same,listed as a hit,[2],yes
same,listed as a hit,[3],yes
same,listed as a hit,[4],yes
same,listed as a hit,[5],yes
"SWI/SNF-related matrix-associated actin-dependent regulator of chromatin subfamily A member 2, P51531",listed as a hit,[6],yes
"Heterogeneous nuclear ribonucleoprotein R, O43390",listed as a hit,[7],yes
